HepG2 tox-1 – qHTS for Inhibitors of TGF-b: Cytotox Counterscreen; HepG2 CAGA-GFP viability, ATP luminescence, 18 h; Potency, µM (titrated, usually from 46.1 µM), most hits filed as cytotoxic; 0.76% of 410,000 active
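CellTiter-Glo luminescence gave cytotoxicity after 18 hours at 37 degrees C. The cells were HepG2 CAGA-GFP in 1% FBS DMEM, stimulated with 500 pg/mL TGF-beta after compound addition. %Activity was normalised to no-cell wells (complete cell-killing) and DMSO (no toxicity), and curves were fitted and classified.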
S2 tox – Viability Counterscreen for Primary qHTS for Inhibitors of ATXN expression; S2 cells (HEK-293 line with an ATXN2-luciferase reporter) viability, CellTiter-Fluor protease fluorescence, 24 h; Potency, µM (highest dose often 56.7 µM), usual class: cytotoxic; 0.49% of 400,000 active; AID 651635, 2014; further: nearly all actives have a fitted effect of over 40% in size
ATXN2 expr inh – Primary qHTS for Inhibitors of ATXN expression. 0.72% of 360,000 active. HEK-293 ATXN2-luciferase reporter, luminescence, 24 h. AID 1745845, 2022. Potency, µM (titrated, usually from 57 µM), most hits filed as inhibitors; further: nearly all actives have a fitted effect of over 55% in size
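ATXN2-luciferase reporter cells (luciferase flanked by upstream and downstream ATXN2 gene portions) were treated 24 h at 37 °C with compounds at up to 57 uM. SteadyGlo luminescence gave expression; GF-AFC fluorescence gave viability.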
HT1080 IDH1KD tx – qHTS for induction of synthetic lethality in tumor cells producing 2HG: qHTS for the HT-1080-IDH1KD cell line | HT-1080 IDH1 knockdown viability, ATP luminescence, 48 h | Potency, µM (series often up to 46.1 µM), actives largely listed as cytotoxic | 2% of 360,000 active | AID 686971, 2013
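CellTiter-Glo luminescence after 48 h compound exposure at 37 degrees C of IDH1-knockdown HT-1080 cells in 5% FBS RPMI. %Activity scaled between DMSO wells and cell-free media wells, with curves fitted and assigned curve classes.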
HT1080NT lethal – qHTS for induction of synthetic lethality in tumor cells producing 2HG: qHTS for the HT-1080-NT fibrosarcoma cell line | HT-1080-NT fibrosarcoma viability, CellTiter-Glo ATP luminescence, 48 h | Potency, µM (series often up to 46.1 µM), hits mostly cytotoxic | 1.6% of 360,000 active;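 further: NT is the 2HG producing partner of a matched IDH1 knockdown line; nearly all actives have a fitted effect of over 55% in size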
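Read-out is CellTiter-Glo luminescence after 10 minutes at room temperature, following 48 hours' compound treatment of HT-1080-NT cells (750 cells/well, RPMI, 5% FBS, 37 degrees C).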
TGFb SMAD3 inh – qHTS for Inhibitors of TGF-b. HepG2 CAGA-GFP TGF-b/SMAD3 reporter, GFP fluorescence, 18 h; TGF-beta stimulated, 500 pg/mL final. Potency, µM (series often up to 46.1 µM), hits mostly inhibitors. 1.2% of 410,000 active; further: nearly all actives have a fitted effect of over 65% in size
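Per well, imaged GFP fluorescence of HEPG2 CAGA-GFP cells gives the signal; cells get compound, then TGF-beta (500 pg/mL final), 18 h at 37 degrees C; %Activity versus -TGF-beta and +DMSO controls.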
TGFb CAGA inh – qHTS for Inhibitors of TGF-b: Confirmation of Cherry Picks | shares compounds with TGFb SMAD3 inh | HepG2 CAGA-GFP TGF-b reporter, GFP fluorescence, 18 h; cells stimulated with TGF-beta, 500 pg/mL | Potency, µM (titrated, usually from 46.1 µM), usual class: inhibitors | 63% of 1,600 active; further: nearly all actives have a fitted effect of over 65% in size
HepG2 tox-2 – qHTS for Inhibitors of TGF-b: Cytotox Counterscreen for Cherry Picks. shares compounds with TGFb SMAD3 inh. HepG2 CAGA-GFP viability, ATP luminescence, 18 h; cells stimulated with TGF-beta, 500 pg/mL. Potency, µM (titrated, usually from 46.1 µM), hits mostly inhibitors. 27% of 1,600 active. AID 720535, 2013; further: nearly all actives have a fitted effect of over 70% in size
CCL64 TGFb inh – qHTS for Inhibitors of TGF-b: CCL64 Cells Orthogonal Assay for Cherry Picks; Potency, µM (highest dose often 46.1 µM), hits mostly inhibitors; AID 720536, 2013; CCL64 CAGA-GFP reporter, TGF-b stimulated, GFP fluorescence, 18 h; shares compounds with TGFb SMAD3 inh; 41% of 1,600 active; further: nearly all actives have a fitted effect of over 65% in size
TGFb COP inh – qHTS for Inhibitors of TGF-b: Hit Validation in HepG2 Cells using COP promoter. HepG2 COP-GFP TGF-b reporter, GFP fluorescence, 18 h; cells stimulated by added recombinant TGF-beta. 3% of 1,600 active. shares compounds with TGFb SMAD3 inh. Potency, µM (doses to about 46.1 µM), usual class: inhibitors. AID 720537, 2013; further: nearly all actives have a fitted effect of over 70% in size
A number is an active result; 0 = inactive; ? = inconclusive; - = no result shown; ! = not active in a repeat; [ ] = dose if it differs, or a comment. This is a sample that favours compounds with a hit; in the whole collection about 3.8% have one here. The call rests on the fitted dose curve; in most records, active means well fitted curve in the direction sought with a large enough effect; inconclusive means small, poorly fitted or top-dose-only effect, or another doubt; inactive means no such curve, though single readings can be large; an effect the other way counts as inactive or inconclusive.

SMILES	HepG2 tox-1	S2 tox	ATXN2 expr inh	HT1080 IDH1KD tx	HT1080NT lethal	TGFb SMAD3 inh	TGFb CAGA inh	HepG2 tox-2	CCL64 TGFb inh	TGFb COP inh
CC1=CC2=NC(=O)/C(=C\c3cc(C)n(-c4ccc(F)cc4)c3C)C(=N)N2O1	0	0	0	0	0	0	-	-	-	-
CCS(=O)(=O)c1ncc(Cl)c(C(=O)Nc2ccc(S(=O)(=O)N(C)c3ccccc3)cc2)n1	4.5µM!	20µM	20µM	3.7µM	2.6µM	3.5µM	4.6µM	4.1µM	1.6µM	7.3µM
CCSc1nsc(NC(=O)Nc2cccc(F)c2)n1	0	?	?	6.51µM	11.6µM	7.08µM	7.31µM	6.51µM	?	0
Cc1ccc(Cl)cc1NC(=O)c1cc2ccccc2cc1O	0	0	-	?	4.11µM	3.55µM	2.59µM	7.31µM	4.11µM	0
CC(C)(C)OC(=O)[C@H](Cc1ccccc1)NC(=O)c1[nH]cnc1C(=O)Nc1cccc(Cl)c1	0	31.6µM	?	?	?	10µM	20.6µM	18.4µM	?	0
COC(=O)C(CCSC)NC(=O)C1CCN(c2ncnc3c2nc2n3CCCCC2)CC1 (configuration not stated)	0	-	-	-	-	0	-	-	-	-
COc1ccc(N(C(=O)CCl)C(C(=O)NC2CCCCC2)c2cccnc2)cc1 (configuration not stated)	11µM	8.9µM	14µM	5.8µM	7.3µM	8.9µM	7.3µM	12µM	9.2µM	?
O=C(NCc1cccnc1)/C(=C\c1ccc(-c2ccc(Br)cc2)o1)S(=O)(=O)c1ccccc1	0	14.1µM	7.08µM	5.8µM	9.2µM	10µM	5.8µM	3.26µM	5.17µM	?
COc1ccc(C2CC(c3ccccc3OC(C)=O)=NN2C(=O)/C=C/c2ccccc2)cc1OC (configuration not stated)	0	0	0	?	0	10µM	18.4µM	0	?	0
CC(C)CN(CC(C)C)c1ccc(/C=C/c2nc3ccccc3s2)cc1	0	-	-	-	-	0	-	-	-	-
CCN(C(=O)COC(=O)c1cccc2ccccc12)c1c(N)n(Cc2ccccc2)c(=O)[nH]c1=O	0	0	0	0	0	0	-	-	-	-
OCC1OC(n2cnc3ncccc32)C(O)C1O (configuration not stated)	0	0	0	?	21µM	?	-	-	-	-
COc1ccc(-c2nc(CSCC(=O)N3CCN(C)CC3)c(C)o2)cc1OC	0	0	0	0	0	0	-	-	-	-
Cc1cnc(Nc2ccc(CN3CCOCC3)cc2)nc1Nc1cccc(S(=O)(=O)NC(C)(C)C)c1	-	-	0	-	-	-	-	-	-	-
N#CCc1ccc(NC(=O)/C=C/c2ccc([N+](=O)[O-])o2)cc1	11.2µM	12.6µM	8.91µM	2.91µM	3.26µM	7.08µM	2.59µM	5.8µM	9.2µM	?
NC(=O)[C@H]1CC2(CC(c3cccc(NC(=O)COc4ccc(Cl)cc4)c3)=NO2)CN1C(=O)c1ccc(Cl)cc1 (some centres not stated)	0	?	?	?	?	17.8µM	18.4µM	0	18.4µM	0
CC1CCCCN1C(=O)Cn1c(=O)n(-c2ccc(Cl)cc2)c(=O)c2c3c(sc21)CCC3 (configuration not stated)	0	0	0	-	-	0	-	-	-	-
CCO[C@@H]1OC(C(=O)NCc2ccccc2)=C[C@H](c2ccc(C(F)(F)F)cc2)[C@H]1CCCO	0	?	?	?	0	17.8µM	?	0	20.6µM	0
COc1cccc(NC(=O)Nc2nc(SC(C)(C)C)ns2)c1	0	?	?	?	?	6.31µM	10.3µM	?	8.2µM	0
O=C(Nc1ccc([N+](=O)[O-])cc1)Nc1cnccn1	0	0	0	0	0	?	?	?	?	0
CN(C)C(=O)c1ccc(-c2cc3onc(-c4ccccc4)c3c(=O)n2C)cc1	0	0	0	0	0	?	0	0	0	0
O=S1(=O)[C@H]2CC3O[C@]2(C[C@@H]3c2ccc(F)cc2)CN1Cc1ccc(Cl)cc1	0	0	0	0	0	7.08µM	?	0	0	0
C/C=C(\C)C(=O)NCCN1C2=NC[C@H](Cc3ccccc3)N2C[C@@H]1Cc1ccc(OC)cc1	0	0	0	0	0	0	-	-	-	-
CC1(C)Cc2c(cnn2-c2ccccc2)-c2c1c1ccccc1n2CC(O)CBr (configuration not stated)	0	?	0	0[9.24 µM]	?	?	?	0	?	0
Cc1ccccc1CCNC(=O)c1ccc(Cl)c(S(=O)(=O)N2CC(C)OC(C)C2)c1 (configuration not stated)	0	?	0	0	0	10µM	16.4µM	?	?	0
SMILES	HepG2 tox-1	S2 tox	ATXN2 expr inh	HT1080 IDH1KD tx	HT1080NT lethal	TGFb SMAD3 inh	TGFb CAGA inh	HepG2 tox-2	CCL64 TGFb inh	TGFb COP inh
COc1ccccc1-c1cc(C(=O)N/N=C/c2sccc2C)c2ccccc2n1	0	0	0	0	0	0	-	-	-	-
CCN(CC)S(=O)(=O)c1cc(NC(=O)CN2C(=O)NC(C)(c3ccccc3)C2=O)ccc1C (configuration not stated)	0	0	0	?	0	0	-	-	-	-
O=C(O)c1ccccc1C(=O)N1CCN(c2cccc(Cl)c2)CC1	0	0	0	0	0	0	-	-	-	-
Cn1c(=O)oc2cc(S(=O)(=O)N3CCCC(C(=O)NC4CCCc5ccccc54)C3)ccc21 (configuration not stated)	0	?	?	0	0	0.56µM	?	?	0	0
CC(C)Sc1ncc(Cl)c(C(=O)Nc2ccc(S(=O)(=O)N(C)c3ccccc3)cc2)n1	0	0	0	-	-	0	-	-	-	-
Oc1c(N=Nc2nn[nH]n2)ccc2ccccc12	5.62µM	22.4µM	0	?	?	4.47µM	7.31µM	14.6µM	20.6µM	?
CCN(C(=O)COC(=O)c1ccccc1Nc1ccccc1)c1c(N)n(Cc2ccccc2)c(=O)[nH]c1=O	0	?	-	0	0	18µM	21µM	0	?	0

Screens: PubChem, National Center for Advancing Translational Sciences (NCATS)
